# Anthrax LF inh2: inhibitors of Bacillus anthracis lethal factor protease; multiplex microsphere protease cleavage assay, LF; inhibition, % at 10 µM; actives 0.12% (n = 360,000); AID 588501; further: plate controls were buffer without enzyme for full effect and enzyme alone for no effect
# BoNT A protease: BoNT A light chain protease inhibition. multiplex microsphere protease substrate cleavage, flow cytometry. inhibition, % at 10 µM. actives 0.17% (n = 360,000). AID 588499; further: plate controls were buffer without enzyme for full effect and enzyme alone for no effect
# Bead autofluor: compound fluorescence in toxin protease inhibitor counterscreen | fluorescence intensity (no concentration beside the values) | compound autofluorescence counterscreen, microsphere flow cytometry; active compounds read high | actives 3.1% (n = 360,000); in the data active means fluorescence intensity above about 16000; inconclusive means no clear call, values can overlap the other calls
# BoNT-F LC inh: inhibitors of Botulinum neurotoxin F light chain protease; actives 0.22% (n = 360,000); inhibition, % at 10 µM; Multiplex microsphere protease cleavage assay, flow cytometry; AID 588497; in the data active means inhibition above about 35%, passing the limit was not always enough; inconclusive means no clear call, values can overlap the other calls; further: plate controls were buffer without enzyme for full effect and enzyme alone for no effect
# * = called active by the depositor; ? = inconclusive. Shown are actives, neighbours in structure and some others; about 3.5% of the full set was active somewhere. Unless noted, no stated cut-off is given here; in the data, active means inhibition above about 30%; inconclusive means no clear call, values can overlap the other calls; inactive means below that.
SMILES,Anthrax LF inh2,BoNT A protease,Bead autofluor,BoNT-F LC inh
O=P(Nc1ccccc1)(Nc1ccccc1)Oc1ccc(Cl)cc1,-1.1,0.3,23234*,0.1
Cc1cccc(NC(=S)N(C)C2(c3ccccc3Cl)CCCCC2=O)c1 (stereo not drawn),-0.9,1.9,22871*,-0.5
O=C(CNC(=O)c1ccco1)OCC(=O)c1ccc(Br)cc1,4.6,-7.8,3616,-31.3
CCCN1C(=O)C(O)(c2c(C)[nH]c3ccccc23)c2ccccc21 (stereo not drawn),3.6,-4.6,3980,-15.4
COc1ccccc1NS(=O)(=O)c1cccc(C(=O)NCC(c2ccco2)N2CCCC2)c1 (stereo not drawn),-1.8,-1.2,6739,-6.2
Cc1nc(C(F)(F)F)ccc1C(=O)N1CCC(C)(C(=O)O)C1 (stereo not drawn),1.9,0.3,3636,6.4
O=C1C2CC=CCC2C(=O)N1c1ccc(OCC(O)Cn2nnc3ccccc32)cc1 (stereo not drawn),-3.9,-5.1,25583*,-8.8
Nc1c(N(CCC2=CCCCC2)C(=O)c2ccccc2F)c(=O)[nH]c(=O)n1Cc1ccccc1,-14.7,-0.6,3221,-2.7
CCOc1cc2c3c(c1)C1(Nc4ccccc4S1)C(=O)N3C(C)(C)CC2C (stereo not drawn),-2.2,?,23624*,-3.2
CCOc1ccccc1NC(=O)c1cc2ccccc2oc1=O,9.9,3.5,3036,39.9*
Cn1c(=O)c(=O)n(C)c2cc(S(=O)(=O)N3CCCCCC3)ccc21,-4.3,?,19386*,-1.8
CCN1C(=O)CC(c2ccco2)Sc2ccccc21 (stereo not drawn),-4.3,-2.9,17133*,-8.1
CC(OC(=O)c1ccncc1)C(=O)NC1CCCC1 (stereo not drawn),-6.9,0.6,4248,5.1
Cn1nccc1C(=O)OCC(=O)Nc1nc(-c2ccccc2)cs1,0.1,?,22484*,0.6
Cc1ccc(OC(C)C(=O)N2CCCc3ccccc32)cc1 (stereo not drawn),-7.1,?,17127*,-7.8
CCC1CCCCN1CCNS(=O)(=O)c1ccc2c(c1)oc(=O)n2C (stereo not drawn),-2.2,-0.6,6911,-1.0
COc1ccc(C(=O)NC(C)(C)C)cc1S(=O)(=O)N1CCCC1,-35.7,0.4,?,-0.1
CNC(C)C(=O)NC(C(=O)NC(C)C(=O)NNc1ccccc1)C(C)C (stereo not drawn),-1.8,-0.1,3588,1.7
Cc1ccc(S(=O)(=O)c2cc3c(=O)n4ccccc4nc3n(Cc3ccco3)c2=N)cc1,2.8,?,20456*,5.1
O=C(COC(=O)c1cccs1)Nc1nc(-c2ccccc2)cs1,8.8,0.9,7439,-2.5
CCOc1cc(N(CC)CC)ccc1/C=C(/C#N)c1nc2ccccc2[nH]1,0.4,-3.7,12266,41.5*
COc1cc2[nH]cc(C(=O)NCCc3ccccc3)c(=O)c2cc1OC,-5.7,-1.5,17186*,-1.9
CC(C)CN(C(=O)COC(=O)c1ccccn1)c1c(N)n(Cc2ccccc2)c(=O)[nH]c1=O,-1.3,-0.2,5661,-13.6
Cc1ccc(C(=O)COC(=O)CNC(=O)c2ccco2)cc1,1.0,-1.0,20040*,-1.5
CCOC(=O)Cc1csc(NC(=O)CSc2nc3sc(C(=O)O)c(C)c3c(=O)[nH]2)n1,1.0,?,22793*,-3.0
SMILES,Anthrax LF inh2,BoNT A protease,Bead autofluor,BoNT-F LC inh
Cc1ccc(-n2c(Cn3nc(C(F)F)cc3C(F)F)n[nH]c2=S)cc1,1.9,1.7,22572*,1.6
CC(=O)NCCn1c(C)cc2ccccc21,21.3,8.4,5295,1.6
COCCNC(=S)NNC(=O)c1ccco1,-2.1,-1.4,23531*,-1.9
CCOC(=O)C1CCN(Cc2nc(-c3ccc(OC)c(OC)c3)no2)CC1,-2.2,0.4,4701,12.0
O=C(Nc1ccc([N+](=O)[O-])cc1)C(c1ccccc1)c1ccccc1,-4.4,0.2,3550,-1.6
Cn1c(SCC(=O)N2CCCc3ccccc32)nnc1-c1c[nH]c2ccccc12,-3.2,0.3,3033,-8.4
CCOc1ccc(C)cc1S(=O)(=O)N1CCCCC1,-0.4,?,21517*,0.4
O=S(=O)(NCc1ccccn1)c1ccc(Cl)s1,0.3,-1.5,3522,-0.8
COC(=O)C(=Cc1ccc(-c2ccsc2C(=O)OC)o1)C(=O)OC,-4.4,-0.6,5741,-6.9
COc1cc(C(=O)Nc2c(C)cc(C)cc2C)c([N+](=O)[O-])cc1OC,1.0,-0.2,1970,0.8
Cc1occc1C(=O)NC(C)c1ccc2c(c1)OCO2 (stereo not drawn),-1.5,-0.1,10623,-10.8
CCOc1cc(N2CCOCC2)c(OCC)cc1NC(=O)COc1ncnc2ccccc12,-5.6,-1.2,19880*,-3.9
CC(=O)N(Cc1cc(=O)[nH]c2ccccc12)c1ccc(C)cc1,1.6,0.1,2709,3.3
N=c1c2c(n(Cc3ccc(Cl)cc3)c3c1CCC3)CCC2,-0.7,-1.5,20485*,-1.4
COC(=O)c1ccccc1NC(=O)C1CC(c2ccc(F)cc2)=NO1 (stereo not drawn),-1.6,-0.5,16511*,-0.4
CS(=O)(=O)N1CCN(C(=O)c2ccccc2)C1,-1.5,-0.5,16660*,-0.3
CNS(=O)(=O)c1ccc(CCC(=O)N2CCOCC2)cc1,-5.8,2.7,3301,?
CCC(C)[C@H](NC(=O)N1CC(=O)Nc2ccccc21)C(=O)N1CCC[C@H]1C(=O)O (stereo partly drawn),-9.3,-0.5,5712,-2.3
C=CCN1C(=O)CSc2ccc(C(=O)N3CCC4(CC3)OCCO4)cc21,-3.4,-4.8,17917*,-8.1
CCOC(=O)c1nnn(-c2nc(OC)nc(N3CCCC3)n2)c1-c1ccccc1,-0.8,-0.9,3404,22.2
Cc1ccc(CCC(=O)Nc2ccc(Cl)cc2Cl)o1,-4.8,-0.5,3523,-2.8
Cc1ccc(NC(=O)c2c(C(F)(F)F)nn(C)c2SCc2ccc(Cl)cc2)cc1C,-0.8,-3.9,18135*,-10.8
Fc1ccc(Oc2cnc3ccccc3n2)cc1,1.5,0.2,2246,0.2
CN1C(=O)NC(=O)[C@]2(Cc3ccccc3N3CCN(c4ccccc4)CC32)C1=O (stereo partly drawn),-1.9,-2.4,16912*,-1.1
CC1(C(=O)NS(=O)(=O)c2cccc(Cl)c2)CCN1C(=O)c1cccc2ccccc12 (stereo not drawn),3.9,-0.2,3534,-0.4
SMILES,Anthrax LF inh2,BoNT A protease,Bead autofluor,BoNT-F LC inh
CN1OC[C@@H]2CN(C(=O)CCc3ccccc3)[C@H](c3cccc(-c4ccc(C#N)cc4)c3)C[C@@H]21,-3.2,-0.4,3936,-9.5
N#Cc1nc(Cc2cccc3ccccc23)oc1NCc1ccco1,-12.9,1.2,22710*,-0.8
COc1ccc(NC(=O)c2ccccc2C)cc1,-0.9,3.6,3987,?
CCSc1ncc(Cl)c(C(=O)Nc2ccccc2C)n1,7.6,-0.4,4089,5.6
CCOc1c(Cl)cc(C(=O)NCCN2CCCCC2)cc1Cl,1.6,4.3,22799*,4.5
Cc1cc(C)n(-c2nc(NCCC(C)C)c3c4c(sc3n2)COC(C)(C)C4)n1,-11.4,13.1,19196*,12.7

# Screens (PubChem BioAssay)
